# Reference: PubChem BioAssay (NCI)
# This is part of a sample that, as a whole, favours compounds with a hit. Of some 79,000 tested, about 15% had one in any assay. A number with no mark means an inactive call. Active and inactive are the calls of the source. Rule as the data show it: active = growth inhibition above about 70%; inactive = the rest.
# What was measured:
# [1] = NCI Yeast Anticancer Drug Screen. Data for the rad50 strain (AID 155);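 also: 0% = growth of vehicle-only cultures of the same strain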; settings: S. cerevisiae rad50 strain growth inhibition, active compounds read high
# How it was run: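 Cells are treated with compound, grown, and their growth is then scored against vehicle-only cultures of the same repair-deficient yeast strain.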
# [2] = NCI Yeast Anticancer Drug Screen. Data for the mec2-1 strain (AID 157); settings: S. cerevisiae mec2-1 strain, active compounds read high
# How it was run: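 Test agents were screened against the mec2-1 yeast strain, with defined DNA repair or cell cycle alteration. Growth was scored as inhibition against vehicle-only controls.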
# [3] = NCI Yeast Anticancer Drug Screen. Data for the sgs1 mgt1 strain (AID 161);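 also: 0% = growth of cultures given vehicle only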; settings: S. cerevisiae sgs1 mgt1 strain, active compounds read high
# How it was run: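 Inhibition of yeast growth, normalised to vehicle-treated controls, is reported for a strain bearing genetic alterations in DNA damage repair.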
# [4] = NCI Yeast Anticancer Drug Screen. Data for the cln2 rad14 strain (AID 165);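 also: 0% = growth equal to vehicle treated cultures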; settings: S. cerevisiae cln2 rad14 strain, active compounds read high
# How it was run: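 Growth of compound-exposed yeast (cln2 rad14 genotype) measured and expressed as inhibition relative to vehicle.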
# [5] = NCI Yeast Anticancer Drug Screen. Data for the bub3 strain (AID 167); settings: S. cerevisiae bub3 mutant strain, active compounds read high
# How it was run: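 Part of a panel of yeast mutants defective in DNA damage repair or cell cycle regulation. Each strain is grown with compound, and inhibition is calculated relative to solvent-treated cultures.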
# [6] = NCI Yeast Anticancer Drug Screen. Data for the mlh1 rad18 strain (AID 175); settings: S. cerevisiae mlh1 rad18 strain growth inhibition, active compounds read high
# How it was run: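 In this whole-cell yeast screen, a strain with altered DNA damage repair is challenged with compound, and its growth is measured against matched vehicle-treated controls.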
# [7] = at 5.0 µM (retest, dose inferred, filed as 0.5)
# [8] = at 50.0 µM (retest, dose inferred, filed as 5.0)
SMILES,"growth inhibition [1, 7]","growth inhibition [1, 8]",growth inhibition ([1]; at 50.0 µM),"growth inhibition [2, 7]","growth inhibition [2, 8]",growth inhibition ([2]; at 50.0 µM),"growth inhibition [3, 7]","growth inhibition [3, 8]",growth inhibition ([3]; at 50.0 µM),"growth inhibition [4, 7]","growth inhibition [4, 8]",growth inhibition ([4]; at 50.0 µM),"growth inhibition [5, 7]","growth inhibition [5, 8]",growth inhibition ([5]; at 50.0 µM),"growth inhibition [6, 7]","growth inhibition [6, 8]",growth inhibition ([6]; at 50.0 µM)
O=[N+]([O-])CCc1ccco1,3%,0%,74.8% (active),1%,-1%,73.2% (active),2%,2%,47.4%,3%,0%,56.2%,4%,-4%,95.2% (active),0%,-1%,44.1%
C=COCCN1CCN(CCCN2c3ccccc3Sc3ccc(C(F)(F)F)cc32)CC1,-4%,99% (active),99.5% (active),-4%,99% (active),99% (active),-1%,99% (active),99.7% (active),-2%,99% (active),98.7% (active),1%,99% (active),98.5% (active),1%,99% (active),99.3% (active)
CSc1ccc(C(=O)C(=O)c2ccc(SC)s2)s1,14%,11%,26.6%,-15%,-8%,39.5%,14%,14%,73.8% (active),0%,37%,76.7% (active),-2%,9%,48.7%,4%,2%,-1.7%
COc1ccc(Br)c2c1CC(C(=O)O)CC2 (stereo not given),-29%,-23%,8%,-26%,26%,4.05%,-33%,-22%,-10.1%,6%,6%,-17.2%,-13%,13%,11.9%,-20%,-19%,2.8%
CCCCc1c2c(nc3c1CCc1cc4cc5c(nc4nc1-3)-c1nc3c(c(CCCC)c1CC5)CCCC3=O)C(=O)CCC2,71% (active),97% (active),97.7% (active),86% (active),97% (active),97.2% (active),54%,97% (active),98% (active),90% (active),96% (active),95.9% (active),97% (active),96% (active),97.2% (active),86% (active),96% (active),97.3% (active)
C=CCC1=C(C)C(OC(=O)/C=C/c2ccccc2Cl)CC1=O (stereo not given),17%,81% (active),86.2% (active),0%,88% (active),85.1% (active),13%,88% (active),72.2% (active),-6%,89% (active),69%,3%,90% (active),95.4% (active),8%,89% (active),84.3% (active)
CCCCC(=O)N/N=C(\C)[C@]1(O)Cc2c(O)c3c(c(O)c2[C@@H](OC2CC(N)C(O)C(C)O2)C1)C(=O)c1c(OC)cccc1C3=O (stereo not given in full),64%,97% (active),98.7% (active),-12%,97% (active),99.2% (active),17%,97% (active),51.5%,8%,89% (active),97.1% (active),15%,98% (active),98.5% (active),17%,97% (active),98.5% (active)
CCc1cccc(C(C)(C)C)c1NC(=S)N/C=C(\C#N)C(=O)c1ccc2ccccc2c1,-5%,34%,67.4%,-26%,25%,35.5%,-8%,22%,70.7% (active),-18%,8%,29.3%,-17%,18%,63.9%,-6%,38%,65.2%
CC(NNC(=S)N1CCCC1)c1cc2ccccc2cn1 (stereo not given),30%,99% (active),89.2% (active),38%,99% (active),90.8% (active),62%,98% (active),90.8% (active),66%,96% (active),90.3% (active),64%,98% (active),88.2% (active),34%,98% (active),92.2% (active)
Cc1ccc(S(=O)(=O)OCC(C)(C)C)cc1,-152%,-169%,8.4%,-48%,-59%,2.05%,-63%,-69%,-2.7%,-61%,-83%,-29.6%,-57%,5%,86.8% (active),-125%,-127%,14.5%
